Source: PubChem BioAssay
Rows were chosen to be rich in hits. Some 12% of all compounds tested hit in one or more screens of this group.
Sm TGR block = blocks Schistosoma mansoni thioredoxin glutathione reductase | Q962Y6 | purified TGR, DTNB reduction, TNB absorbance 405 nm | Potency, µM (top dose mostly 114 µM), without a hit: top-dose activity change, negative = inhibition, most hits filed as inhibitors | 360,000 tested, 3% active | AID 485364; active means well fitted inhibition curve with a large enough effect; inconclusive means small, poorly fitted or top-dose-only effect; inactive means no such curve, though single readings can be large or run the other way; further: potency means the concentration at half of the fitted maximal effect; on the % scale 0 is the no-effect control and ±100 the full control effect; nearly all actives have a fitted effect of over 60% in size
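Kinetic colorimetric format: TGR-catalysed, NADPH-driven DTNB reduction monitored via TNB absorbance. Enzyme dispensed at 20 nM; compound exposure 15 min at room temperature before reaction start.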
Shiga toxin inh = inhibitors of Shiga toxin in Vero cells. Vero cells, Shiga toxin protein synthesis inhibition reporter. inhibition, % at 38.7 µM. 290,000 tested, 9.2% active. AID 2315; in the data active means inhibition mostly above about 28%, no sharp cut-off; inactive means mostly below about 43%; further: 0% is about no effect
CHX counter = affects cycloheximide protein synthesis inhibition readout, counter-screen; max response, %; cell reporter, cycloheximide protein synthesis inhibition counterscreen; 300,000 tested, 12% active; AID 2314; in the data active means max response mostly above about 13%, no sharp cut-off; inactive means mostly below about 14%; further: read at 38.3 µM for the half of the compounds with a filed dose; 0% is about no effect
FMDV inh = antivirals against foot and mouth disease virus; Potency, µM (doses to about 57.9 µM), for inactives: at the highest dose activity change, negative = inhibition, hits mostly inhibitors; 410,000 tested, 1.2% active; FMDV antiviral cell-based qHTS; AID 1159524; calls by dose curve; tested in HEK293T cells; further: read-out not given here; potency means the concentration at half of the fitted maximal effect; on the % scale 0 is the no-effect control and ±100 the full control effect; nearly all actives have a fitted effect of over 45% in size
Numbers without * were called inactive; ? = inconclusive; . = not tested or not shown; + = active, no number; ! = not confirmed by another sample.

SMILES | Sm TGR block | Shiga toxin inh | CHX counter | FMDV inh
COc1cc(C(=O)N2CCN(c3ncnc4sc(C)c(C)c34)CC2)cc(OC)c1OC | 31% | -9 | -3 | 11µM*
Cc1ccc(SCc2nc(-c3ccccn3)no2)cc1 | -6% | 69* | 25* | -3%
CC1=C(C(=O)OCCNC(=O)c2ccccc2O)C(c2ccccc2[N+](=O)[O-])C(C(=O)OCC2CCCO2)=C(C)N1 (stereo not drawn) | -2% | -14 | -5 | 28µM*
COc1cccc(CN2CCC3(CCC(CNC(=O)c4ccco4)O3)CC2)c1OC (stereo not drawn) | . | . | . | -5%
Cc1ccc(CN2CCCn3nc(C(=O)NCCC(C)C)cc3C2=O)cc1 | 6% | . | . | 10%
O=C(c1ccc(CS(=O)(=O)c2ccc(Br)cc2)o1)N1CCOCC1 | 45µM* | 7 | 0 | -20%
CC(=O)OCC(NC(=O)C(Cc1ccccc1)NC(=O)OC(C)(C)C)C1OC(n2cc(F)c(=O)[nH]c2=O)C(OC(C)=O)C1OC(C)=O (stereo not drawn) | . | -9 | -2 | .
CC(=O)c1ccc(N2CCN(c3ncnc4c3cnn4-c3cc(Cl)ccc3C)CC2)cc1 | -8% | . | . | 14µM*
CCCN1CCc2c(sc(NC(=O)c3ccc(S(=O)(=O)N4CCCC4)cc3)c2C(N)=O)C1 | -18% | -8 | -2 | -27%
COc1ccc(CCNc2nc3cc(OC)c(OC)cc3c3nc(-c4cccnc4)nn23)cc1OC | 0% | . | . | -18%
Cc1cccc(-n2ncc3c(N4CC(C)CC(C)C4)ncnc32)c1 (stereo not drawn) | 0% | 80* | 39* | 9%
Cc1cccc(Nc2nc(N)c([N+](=O)[O-])c(N3CC(C)CC(C)C3)n2)c1 (stereo not drawn) | 4% | -2 | -4 | 22µM*
CCN1CCC(N(Cc2ccc3c(c2)OCO3)C(=O)Nc2cc(Cl)ccc2C(=O)OC)CC1 | 4% | . | . | -24%
COc1ccc(Cn2c(O)c(/C=N/NC(=O)c3ccccc3)c(=O)[nH]c2=O)cc1 | ? | 75* | 37* | -17%
C=CCN=C1S/C(=C\c2ccc(Cl)cc2)C(=O)N1CC=C | -11% | 49* | 13 | -20%
Cc1ccnc(NC(c2cc(C)ccc2O)c2ccc3cccnc3c2O)c1 (stereo not drawn) | 0.35µM* | . | . | 0%
CC(=O)c1ccc(-c2ccc3c4c(ccc3c2)OC(CNC(=O)C(C)N2CCOCC2)C4)s1 (stereo not drawn) | . | . | . | 2%
Cc1cc(C)n2cc(CSc3nc4ccccc4[nH]3)nc2n1 | -1% | -2 | -5 | 16%
CCc1ccc(OCC(=O)Nc2ccc(-c3nc4ccccc4o3)c(O)c2)cc1 | 6% | 40 | 9 | -11%
CCN1CCN(CC(=O)N2CCCC(C(=O)c3ccc(Oc4ccccc4)cc3)C2)CC1 (stereo not drawn) | -14% | 56* | 25* | -4%
Cn1c(=O)c2sccc2n2c(CCC(=O)N3CCN(c4cccc(Cl)c4)CC3)nnc12 | -1% | . | . | -27%
CCc1ccc(C(=O)COC(=O)c2cncc(Br)c2)cc1 | 2% | 33 | 40* | 9%
CC1(C)N=C(SCC(=O)Nc2ccc(Cl)cc2)C(c2ccccc2)=N1 | -7% | -15 | -4 | -7%
O=C(O)c1ccccc1C(=O)N1CCN(C(=O)c2ccccc2Cl)CC1 | 89µM* | 21 | 7 | 8%
CN(CC(=O)Nc1ccc(Cl)c(C(F)(F)F)c1)C(=O)c1cc(-c2ccncc2)nc2ccccc12 | 12% | . | . | 28µM*
SMILES | Sm TGR block | Shiga toxin inh | CHX counter | FMDV inh
C=C(C)Cn1c(=O)c2c(nc3n2CCN3c2ccc(CC)cc2)n(C)c1=O | 10% | . | . | -22%
N#CC(C#N)=Cc1ccc(O)cc1 | . | +! | 20 | .
CCOC(=O)CC(c1ccc(N)cc1)n1c(C)ccc1C (stereo not drawn) | ? | 13 | -2 | -21%
CCN(Cc1ccncc1)C(=O)CCc1nnc(CCC2CCCCC2)o1 | 13% | 39* | 23* | 10%
C/C(=N\NC(=S)Nc1ccc(F)cc1)C1CC1 | 0% | 21 | 29* | .
Cc1cc(C)[n+]2[nH]c(N)c(N=Nc3ccccc3)c2n1 | 17% | 58* | 17* | 0%
COc1ccc(/C=C2/C(=O)NC(=S)N(C3CC3)C2=O)cc1CN1C(=O)c2ccccc2C1=O | 11µM* | -17 | -6 | ?
Fc1ccc(OCc2cc(-c3ccccc3)no2)cc1 | 19% | 90* | 69* | 56%
CN(C)c1ccc(CN(C(=O)c2ccccc2Br)C2CCS(=O)(=O)C2)cc1 (stereo not drawn) | -23% | 35* | 10* | -16%
O=C(c1cc(COc2ccc(F)cc2Cl)on1)N1CCC(c2ccncc2)CC1 | 32% | 22 | 10 | -28%
CC1CC(C)CN(C(=O)c2cc3cc(Br)cc(Br)c3o2)C1 (stereo not drawn) | -7% | 41* | 31* | 6%
Cc1nn(CCCC(=O)NCc2ccccc2)c(=O)c2c1sc1ccccc12 | -13% | . | . | -23%
COc1ccc(-n2nc3c(N4CCCC(C(=O)NCc5ccc(C)cc5)C4)nnc(C)c3c2C)cc1 (stereo not drawn) | -28% | . | . | -3%
CCN(c1cccc(C)c1)S(=O)(=O)c1nnc(NC(=O)c2ccco2)s1 | 25µM* | -15 | -3 | 6%
COc1ccc(-c2nnc(SCC(=O)N3CCCCC3)o2)c(OC)c1 | 3% | 25 | 30* | .
Cc1ccc(-c2ccc(CO)o2)cc1N | -2% | 55* | 25* | 12%
O=C(CCCCn1c(=O)c2ccccc2n(Cc2ccc(Cl)cc2)c1=O)NCc1ccccc1Cl | -3% | . | . | -21%
Cc1nc2ccccn2c(=O)c1NC(=O)c1ccc(C(F)(F)F)cc1 | 3% | . | . | 15%
COc1ccc(C2c3c(-c4ccccc4)n[nH]c3C(=O)N2c2ccc(C(=O)O)cc2)cc1 (stereo not drawn) | 11% | 0 | 1 | -19%
Cc1cc(C(=O)Nc2nc3c(s2)CCCC3)no1 | 9% | 22 | 17* | -54%
COc1ccc(-c2nc3c(n2O)CCc2c-3no[n+]2[O-])cc1 | 0% | 23 | 13* | -3%
O=S(=O)(NCC(c1ccco1)N1CCN(c2ccccc2)CC1)c1cc(F)ccc1F (stereo not drawn) | 1% | . | . | -9%
O=C(Cn1c(=O)n(Cc2ccco2)c(=O)c2ccccc21)Nc1ccc(Cl)cc1Cl | 0% | . | . | -4%
Cc1cccc(OC(=O)c2cc(-c3ccc(Cl)cc3)on2)c1C | 6% | . | . | -10%
S=c1[nH]nc(-c2ccccc2)o1 | 6% | 29 | 5 | -4%
SMILES | Sm TGR block | Shiga toxin inh | CHX counter | FMDV inh
CCN(CC)c1ccc(C(=O)c2ccccc2C(=O)O)c(O)c1 | -11% | 28* | 22* | 35%
COC(=O)CN1C(=O)[C@H]2[C@@H](c3ccc(C)o3)N3C(=O)CN(Cc4ccccc4)C(=O)[C@@]3(C)[C@H]2C1=O | 22µM* | 3 | 6 | -5%
Cc1cc2nc(N3C(=O)CNC3=S)sc2cc1C | . | 20 | 23* | -65%
CCS(=O)(=O)N1CCc2cc(C(=O)Nc3cccc(C)c3C)ccc21 | -10% | . | . | 12%
CCSc1nnc2nc3[nH]c4c(C)cccc4c3nn12 | -3% | 62* | 40* | 41%
COCC(=O)Nc1cc(C(=O)N2CCSCC2)cc2nc(-c3ccccc3)n(C)c12 | . | . | . | -26%
Cc1ccc(NC(=O)C2CCN(S(=O)(=O)c3ccc4[nH]c5c(c4c3)CCCCC5)CC2)cc1 | 6% | . | . | -24%
COc1ccc(-c2nc3ccccc3s2)cc1NC(=O)COc1cccc(C)c1 | -6% | 71* | 54* | 20%
Cc1cccnc1-c1cccc2c1OC(CNC(=O)Cc1c(C)noc1C)C2 (stereo not drawn) | . | . | . | -7%
COc1cccc(N2CCN(C(=O)c3cc4cc5cc(C)ccc5nc4s3)CC2)c1 | 2% | . | . | -15%
CN(C)S(=O)(=O)c1cccc(C(=O)NCCc2ccccc2)c1 | 5% | 72* | 48* | ?
CN(C)c1oc(-c2ccccc2[N+](=O)[O-])nc1C#N | 35µM* | -1 | -1 | -11%
O=C(NNc1ccccc1[N+](=O)[O-])Nc1ccc(F)cc1F | 1% | 33 | 1 | -2%
